Test systems include SR leukemia; RPMI-8226 leukemia; OVCAR-5 ovarian; OVCAR-4 ovarian; SK-OV-3 ovarian; IGROV1 ovarian; OVCAR-3 ovarian; HS 578T breast; NCI/ADR-RES ovarian; OVCAR-8 ovarian.
What all share (experiment): NCI-60 one-dose screen, 48 h (100 = growth as untreated, 0 = no growth, -100 = all killed)
Common to all, as to details: 10 µM

This is part of a sample that, as a whole, favours compounds with a hit. Of some 83,000 tested, about 20% had one in any assay.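 Growth was measured after 48 h exposure to one concentration of compound in 96-well plates. Values under 10 count as active.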 A number with no mark means an inactive call. Calls of active or inactive are those of the source.

In the case of `C/C(=C\c1cc(Cl)ccc1OCC(=O)O)[N+](=O)[O-]`, the growth in the test on SR leukemia was 113%; in the test with RPMI-8226 leukemia, 81.5%; in the test with OVCAR-5 ovarian, 106%; in the test with OVCAR-4 ovarian it was 111%; with SK-OV-3 ovarian it was 97.7%; with IGROV1 ovarian, 112%. Also, the growth in the test on OVCAR-3 ovarian was 109%; in the test on HS 578T breast it was 93.5%; in the test with NCI/ADR-RES ovarian, 102%.

With `Nc1ccc(N)c([N+](=O)[O-])c1`, the growth is 115% in the test with SR leukemia; 98.8% with RPMI-8226 leukemia; 104% with OVCAR-5 ovarian; 112% in the test on OVCAR-4 ovarian; 113% in the test with SK-OV-3 ovarian; 113% with IGROV1 ovarian. For the same molecule, the growth is 106% in the test on OVCAR-3 ovarian, 105% with HS 578T breast and 107% in the test with NCI/ADR-RES ovarian.

As to `O=C(O)CSCSCC(=O)O`, the growth with SR leukemia was 97.1%; in the test on RPMI-8226 leukemia, 97.3%; with OVCAR-5 ovarian, 101%; with OVCAR-4 ovarian it was 99.6%; with SK-OV-3 ovarian, 93.6%; in the test with IGROV1 ovarian it was 107%. Moreover, the growth in the test with OVCAR-3 ovarian was 104%; with HS 578T breast it was 114%; in the test on NCI/ADR-RES ovarian, 109%.

As to `COC(=O)Nc1cccc(Cl)c1OC`, the growth in the test with SR leukemia was 101%; in the test on RPMI-8226 leukemia, 99.3%; in the test with OVCAR-5 ovarian it was 92.6%; with OVCAR-4 ovarian, 111%; in the test on SK-OV-3 ovarian it was 116%; with IGROV1 ovarian, 110%. For the same molecule, the growth with OVCAR-3 ovarian was 111%; with HS 578T breast, 95.4%; with NCI/ADR-RES ovarian, 110%.

Consider `CO[C@H]1C[C@@H]2CC[C@@H](C)[C@@](O)(O2)C(=O)C(=O)N2CCCC[C@H]2C(=O)O[C@H]([C@H](C)C[C@@H]2CC[C@@H](O)[C@H](OC)C2)CC(=O)[C@H](C)C=C(C)[C@@H](O)[C@@H](OC)C(=O)[C@H](C)C[C@H](C)/C=C/C=C/C=C1C`, for which the growth is 23.7% with SR leukemia; 23.8% in the test on RPMI-8226 leukemia; -6.29% (active) with OVCAR-5 ovarian; 33.3% with OVCAR-4 ovarian; 45.1% in the test with SK-OV-3 ovarian; 11.9% with IGROV1 ovarian. The figures for the growth with OVCAR-3 ovarian and in the test with NCI/ADR-RES ovarian were 55.1% and -10.4% (active), respectively.

As to `CN(C)c1ccc2nc3ccc(=N)cc-3sc2c1`, the growth is 12% with SR leukemia; 6.67% (active) with RPMI-8226 leukemia; 80.1% in the test with OVCAR-5 ovarian; -8.03% (active) with OVCAR-4 ovarian; 95.9% in the test on SK-OV-3 ovarian; 49.4% with IGROV1 ovarian. For the same molecule, the figures for the growth with OVCAR-3 ovarian, with HS 578T breast and in the test on NCI/ADR-RES ovarian were 6.65% (active), 99.6% and 3.53% (active), respectively.

Consider `S=C1CCCCCN1`, for which the growth with SR leukemia is 102%; with RPMI-8226 leukemia, 98.3%; in the test with OVCAR-5 ovarian it was 103%; in the test on OVCAR-4 ovarian, 111%; in the test with SK-OV-3 ovarian, 119%; with IGROV1 ovarian, 110%. For the same molecule, the growth with OVCAR-3 ovarian was 115%; in the test with HS 578T breast it was 105%; with NCI/ADR-RES ovarian it was 104%.

Consider `CCOC(=O)c1ccc(NC(=S)P(=O)(c2ccccc2)c2ccccc2)cc1`, for which the growth in the test on SR leukemia was 69.3%; in the test on RPMI-8226 leukemia, 64.4%; in the test with OVCAR-5 ovarian, 105%; in the test with OVCAR-4 ovarian, 99.6%; in the test with SK-OV-3 ovarian, 107%; in the test with IGROV1 ovarian, 110%. Besides, the growth is 92.2% in the test on OVCAR-3 ovarian, 96.4% in the test on HS 578T breast and 101% with NCI/ADR-RES ovarian.

In the case of `CCOC(=O)CCCC(=O)OCC`, the growth with SR leukemia is 102%; in the test with RPMI-8226 leukemia, 113%; in the test with OVCAR-5 ovarian, 101%; in the test on OVCAR-4 ovarian, 101%; in the test with SK-OV-3 ovarian it was 96.7%; in the test on IGROV1 ovarian it was 102%. In addition, the results for the growth in the test with OVCAR-3 ovarian, in the test with HS 578T breast and in the test on NCI/ADR-RES ovarian were 102%, 96.2% and 106%, respectively.

In the case of `CC(=O)c1ccc(C(C)(C)C)cc1`, the growth in the test with SR leukemia is 90.6%; with RPMI-8226 leukemia, 95.5%; with OVCAR-4 ovarian it was 93.5%; with SK-OV-3 ovarian, 101%; with IGROV1 ovarian it was 96.7%; in the test on OVCAR-3 ovarian it was 103%.

With `O=C(O)COCC(=O)O`, the growth with SR leukemia is 95.3%; with OVCAR-8 ovarian, 98.2%; in the test with OVCAR-5 ovarian, 107%; with OVCAR-4 ovarian, 88.6%; in the test with SK-OV-3 ovarian it was 111%; with IGROV1 ovarian it was 105%. For the same molecule, the growth in the test on OVCAR-3 ovarian is 103%; in the test on HS 578T breast it was 117%; in the test on NCI/ADR-RES ovarian, 106%.

Regarding `CC(C)(O)C#CC#CC(C)(C)O`, the growth in the test with SR leukemia was 97.9%; in the test on RPMI-8226 leukemia, 92.1%; in the test on OVCAR-5 ovarian it was 97.8%; in the test on OVCAR-4 ovarian it was 104%; in the test on IGROV1 ovarian, 102%; in the test on HS 578T breast it was 100%. The growth with NCI/ADR-RES ovarian was 96.9%.

`c1cc[n+](C2c3ccccc3C([n+]3ccccc3)c3ccccc32)cc1` (stereo not given): the growth in the test on SR leukemia is 50.6%; with OVCAR-8 ovarian, 46.8%; in the test on OVCAR-5 ovarian, 95%; with OVCAR-4 ovarian, 75.3%; in the test on SK-OV-3 ovarian it was 92.5%; in the test with IGROV1 ovarian it was 30.4%. Also, the growth in the test on OVCAR-3 ovarian is 77.1%; in the test on NCI/ADR-RES ovarian, 106%.

`CSC[C@H](NC(=O)COc1cccc2cnccc12)C(=O)NC(Cc1ccccc1)C(O)C(=O)N1CSC[C@H]1C(=O)NC(C)(C)C` (stereo not given in full): the growth with SR leukemia was 84.5%; in the test with RPMI-8226 leukemia it was 102%; with OVCAR-5 ovarian, 91.7%; in the test with SK-OV-3 ovarian, 115%; in the test with OVCAR-3 ovarian it was 101%; with HS 578T breast it was 86.8%. For the same molecule, the growth in the test with NCI/ADR-RES ovarian is 106%.

With `C/C(O)=C(\C=N\C(N)=S)C(=O)Nc1ccccc1`, the growth is 91.7% in the test on SR leukemia; 99.7% with OVCAR-8 ovarian; 113% in the test with OVCAR-5 ovarian; 101% with OVCAR-4 ovarian; 100% with SK-OV-3 ovarian; 103% in the test on IGROV1 ovarian. Moreover, the growth is 108% in the test on OVCAR-3 ovarian and 110% with NCI/ADR-RES ovarian.

In the case of `CCNCCCCNCCCCNCCCCNCCCCNCC`, the growth in the test on SR leukemia is 68.5%; with RPMI-8226 leukemia, 82.4%; in the test with OVCAR-5 ovarian, 108%; in the test with SK-OV-3 ovarian, 118%; in the test with OVCAR-3 ovarian, 93.4%; with NCI/ADR-RES ovarian it was 122%.

Take `Oc1ccc(Cc2ccccc2)c2cccnc12`: the growth in the test with SR leukemia was 5.04% (active); in the test on OVCAR-8 ovarian, 15.5%; in the test on OVCAR-5 ovarian it was 37.2%; in the test on OVCAR-4 ovarian, 23.1%; in the test on SK-OV-3 ovarian, 19.9%; in the test on IGROV1 ovarian, -4.71% (active). Moreover, the results for the growth with OVCAR-3 ovarian and with NCI/ADR-RES ovarian were 28.9% and 0.0508% (active), respectively.

In the case of `O=C1c2ccccc2C(=O)c2c1ccc(C(=O)O)c2[N+](=O)[O-]`, the growth in the test with SR leukemia is 76.1%; in the test on OVCAR-8 ovarian it was 100%; with OVCAR-5 ovarian, 102%; in the test with OVCAR-4 ovarian, 96%; with SK-OV-3 ovarian, 108%; in the test with IGROV1 ovarian it was 105%. In addition, the growth is 115% in the test on OVCAR-3 ovarian, 82.5% in the test on HS 578T breast and 103% in the test with NCI/ADR-RES ovarian.

With `O=S(=O)(O)c1ccc(Cl)c(Cl)c1`, the growth with SR leukemia is 99.8%; in the test on OVCAR-8 ovarian, 114%; in the test with OVCAR-5 ovarian, 112%; in the test with OVCAR-4 ovarian it was 106%; in the test with SK-OV-3 ovarian it was 103%; in the test with IGROV1 ovarian, 122%. Besides, the growth in the test with OVCAR-3 ovarian was 123%; in the test with HS 578T breast, 120%; in the test with NCI/ADR-RES ovarian it was 106%.

As for `C=CCCCCCCCCCOC(C)=O`, the growth is 91.4% in the test with SR leukemia; 101% with RPMI-8226 leukemia; 103% with OVCAR-5 ovarian; 103% in the test on OVCAR-4 ovarian; 104% in the test on SK-OV-3 ovarian; 103% in the test with OVCAR-3 ovarian. The figures for the growth in the test with HS 578T breast and in the test on NCI/ADR-RES ovarian were 99.7% and 107%, respectively.

As to `COc1cc(/C=N\Nc2ccccc2)ccc1OC(=O)c1ccccc1`, the growth is 49.6% with SR leukemia; 54.3% in the test on RPMI-8226 leukemia; 64.4% with OVCAR-5 ovarian; 60.6% in the test with IGROV1 ovarian; 70.5% in the test with OVCAR-3 ovarian; 51.2% in the test on NCI/ADR-RES ovarian.

Take `CC(=O)c1sc2c(c1OC(=O)c1ccc(Cl)cc1Cl)c(=O)n(-c1ccccc1)c(=S)n2-c1ccccc1`: the growth in the test with SR leukemia is -10.4% (active); in the test with RPMI-8226 leukemia it was -43.1% (active); with OVCAR-5 ovarian it was -4.64% (active); with SK-OV-3 ovarian, 5.36% (active); with OVCAR-3 ovarian it was 24.1%; in the test on NCI/ADR-RES ovarian, 7.59% (active).

In the case of `CCCCCCCCO`, the growth was 102% in the test on SR leukemia; 100% with OVCAR-8 ovarian; 101% in the test with OVCAR-5 ovarian; 80.1% in the test on OVCAR-4 ovarian; 111% in the test with SK-OV-3 ovarian; 114% in the test on IGROV1 ovarian. Moreover, the growth in the test with OVCAR-3 ovarian is 107%; with NCI/ADR-RES ovarian, 102%.

The values are drawn from PubChem BioAssay (NCI).
